Screening data as filed in PubChem BioAssay.
Hits are enriched below; roughly 1.5% of the tested compounds scored in any of these assays.
IDE cell inh: cellular human IDE inhibition; HEK cells, FAbetaB cleavage, fluorescence polarization; inhibition, % at 5.59 µM; 320,000 compounds, 0.41% hits;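 active means percent inhibition above the average of all tested compounds plus 3 SD, set per screening campaign, cut at about 16% in these data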;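 further: IDE supplied by intact live HEK cells; FP after avidin binding of uncleaved biotin substrate so inhibition keeps polarization high; 0% = DMSO wells and 100% = 60 µM reference IDE inhibitor Ii1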
Target sequence (P14735 whole entry, looked up): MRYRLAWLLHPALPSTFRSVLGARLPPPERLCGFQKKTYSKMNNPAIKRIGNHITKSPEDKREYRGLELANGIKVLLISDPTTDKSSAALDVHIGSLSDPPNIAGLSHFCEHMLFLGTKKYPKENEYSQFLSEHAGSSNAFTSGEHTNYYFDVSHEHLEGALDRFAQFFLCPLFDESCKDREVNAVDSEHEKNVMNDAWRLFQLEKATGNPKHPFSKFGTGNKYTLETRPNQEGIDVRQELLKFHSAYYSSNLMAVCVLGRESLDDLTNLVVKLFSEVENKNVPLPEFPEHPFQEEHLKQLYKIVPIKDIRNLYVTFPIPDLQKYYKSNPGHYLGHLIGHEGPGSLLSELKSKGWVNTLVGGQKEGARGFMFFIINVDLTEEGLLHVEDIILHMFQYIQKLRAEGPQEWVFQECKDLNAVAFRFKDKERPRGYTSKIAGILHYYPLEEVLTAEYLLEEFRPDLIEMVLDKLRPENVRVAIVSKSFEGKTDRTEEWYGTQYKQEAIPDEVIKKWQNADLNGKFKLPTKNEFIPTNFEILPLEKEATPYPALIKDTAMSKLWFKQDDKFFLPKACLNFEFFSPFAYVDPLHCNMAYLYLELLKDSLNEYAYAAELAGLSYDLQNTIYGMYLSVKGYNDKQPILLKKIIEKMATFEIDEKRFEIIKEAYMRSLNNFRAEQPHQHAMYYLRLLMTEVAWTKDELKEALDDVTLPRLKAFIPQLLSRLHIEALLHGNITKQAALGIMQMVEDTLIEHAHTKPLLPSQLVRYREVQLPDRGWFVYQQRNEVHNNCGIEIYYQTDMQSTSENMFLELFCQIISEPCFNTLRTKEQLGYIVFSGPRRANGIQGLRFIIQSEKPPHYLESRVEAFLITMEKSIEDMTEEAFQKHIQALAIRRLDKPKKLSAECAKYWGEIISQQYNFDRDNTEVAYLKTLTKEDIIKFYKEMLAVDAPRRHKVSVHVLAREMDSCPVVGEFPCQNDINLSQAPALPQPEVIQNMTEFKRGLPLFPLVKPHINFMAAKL
CRFR2-BP antag: CRF-BP/CRF-R2 complex antagonism | HEK293 CRF-R2/CRF-BP, CRF-induced calcium fluorescence | inhibition, % at 11.8 µM | 350,000 compounds, 0.59% hits;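 active means inhibition of the ligand-induced calcium signal above about 50% at the single tested concentration, limit read from the data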
IDE cell activ: boosts human insulin-degrading enzyme activity in HEK cells; 340,000 compounds, 0.073% hits; FAbeta-B cleavage, fluorescence polarization; 0% vehicle, 100% cell-free pure enzyme wells; P14735; AID 493087; activation, % at 5.96 µM;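 active means activation above the mean of all tested compounds plus 3 SD, set per screening campaign, cut at about 17% in these data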
RTF Ca sens act: cardiac RTF calcium sensitization. P19429+P45379. activation, % at 7.2 µM. IANBD-labeled TnC RTF fluorescence at EC20 calcium; 0% EC20 calcium, 100% full calcium. 340,000 compounds, 0.24% hits;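 active means activation above the mean over all tested compounds plus 3 SD, cut at about 30% in these data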;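 further: rise in fluorescence read as greater calcium sensitivity of cardiac thin filaments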
CRFR2-BP ag: agonists of human CRF-binding protein/CRF-R2 receptor complex | 350,000 compounds, 0.46% hits | HEK293 CRF-R2/CRF-BP, calcium dye fluorescence (FLIPR); percent of saturating CRF peptide response | AID 588473 | activation, % at 13.2 µM;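 active means activation of at least 50%, plus an integration ratio under a set limit after plate pattern correction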;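 further: plate controls were neutral control wells without compound for no effect and CRF at EC100 for full effect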
Cardiac RTF inh: cardiac RTF calcium desensitization. P19429+P45379. IANBD-labeled cardiac RTF, Ca2+ fluorescence. inhibition, % at 7.15 µM. 340,000 compounds, 0.12% hits;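 active means inhibition above the mean inhibition of all tested compounds plus 3 SD, cut at about 17% in these data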;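 further: assay run at fixed EC70 calcium of 1.6 mM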
IDE inh confirm: cellular human IDE inhibition, confirmation | shares compounds with IDE cell inh | HEK cells, FAbetaB cleavage, fluorescence polarization | inhibition, % at 5.59 µM | 1,200 compounds, 51% hits;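 active means mean inhibition across triplicate wells above the cutoff set by the earlier primary insulin-degrading enzyme screen, cut at about 16% in these data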;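 further: 0% = DMSO wells and 100% = 60 µM reference IDE inhibitor Ii1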
HEK293 tox: kills HEK cells in IDE inhibitor counter-screen; shares compounds with IDE cell inh; AID 449730; HEK293 cytotoxicity, ATP luminescence; 1,200 compounds, 28% hits; inhibition, % at 5.59 µM; in the data active means inhibition above about 22%;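 further: 0% = vehicle wells and 100% = reference cytotoxic drug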
Starred values were filed as active, the others as inactive.

Results for Cc1ccc(Nc2cnn(C34CC5CC(CC(CC(=O)O)(C5)C3)C4)c(=O)c2Cl)cc1 ?
IDE cell inh: 14; CRFR2-BP antag: 15; IDE cell activ: -13; RTF Ca sens act: -6; CRFR2-BP ag: -2; Cardiac RTF inh: 3

What do the screens show for `O=C(OCC#CCSc1nnc(-c2cccc3ccccc23)o1)c1cnc[nH]1`?
IDE cell inh: 7; CRFR2-BP antag: 3; IDE cell activ: 2; RTF Ca sens act: -1; CRFR2-BP ag: -3; Cardiac RTF inh: 4

Results for CCN1C(=S)SC(=O)C1=C1C=C(C)N(Cc2ccco2)C(C)=C1 ?
IDE cell inh: 33*; CRFR2-BP antag: -67; IDE cell activ: -30; RTF Ca sens act: 22; CRFR2-BP ag: 47; Cardiac RTF inh: -6; IDE inh confirm: 42*; HEK293 tox: 13

How did C=C1CCC[C@]2(C)C[C@H]3OC(=O)C(CNC(CC)CO)[C@H]3CC12 (some centres undefined) do in these assays?
IDE cell inh: 3; CRFR2-BP antag: -3; IDE cell activ: 2; RTF Ca sens act: -1; CRFR2-BP ag: 2; Cardiac RTF inh: -12

Results for O=C1C=CC(=O)N1CCCCCCN1C(=O)C=CC1=O ?
IDE cell inh: 19*; CRFR2-BP antag: 47; CRFR2-BP ag: 1; IDE inh confirm: 4; HEK293 tox: 124*

What do the screens show for `CCOC(=O)c1sc(Nc2nc3c(OC)cccc3s2)nc1C`?
IDE cell inh: 17*; IDE cell activ: -7; RTF Ca sens act: -2; Cardiac RTF inh: -32; IDE inh confirm: 7; HEK293 tox: 12

How did CC(=O)Oc1c(-c2ccc(Br)o2)oc2ccccc2c1=O do in these assays?
IDE cell inh: 57*; CRFR2-BP antag: -35; IDE cell activ: -55; RTF Ca sens act: -6; CRFR2-BP ag: 14; Cardiac RTF inh: -5; IDE inh confirm: 74*; HEK293 tox: 13

What do the screens show for `O=C(O)CN1C(=O)/C(=C\c2ccc(OC(=O)c3ccco3)cc2)SC1=S`?
IDE cell inh: 35*; CRFR2-BP antag: -4; IDE cell activ: -53; RTF Ca sens act: 6; CRFR2-BP ag: 2; Cardiac RTF inh: -7; IDE inh confirm: 160*; HEK293 tox: 6

How did Cc1oc(C)c2c(=O)ccc3c(c12)OC(N)=C(C#N)C3c1ccc(F)cc1 (centres undefined) do in these assays?
IDE cell inh: 27*; CRFR2-BP antag: 3; IDE cell activ: -86; RTF Ca sens act: 7; CRFR2-BP ag: 2; Cardiac RTF inh: -19; IDE inh confirm: 68*; HEK293 tox: 10

What do the screens show for `Cc1ccc(N(CC(=O)NC2CCCC2)C(=O)c2nsc(Cl)c2Cl)cc1`?
IDE cell inh: -1; CRFR2-BP antag: -6; IDE cell activ: 4; RTF Ca sens act: 0; CRFR2-BP ag: 1; Cardiac RTF inh: -26

What do the screens show for `Cc1cc(C)cc(Nc2cnn(C34CC5CC(CC(CC(=O)O)(C5)C3)C4)c(=O)c2Cl)c1`?
IDE cell inh: 32*; CRFR2-BP antag: 10; IDE cell activ: -31; RTF Ca sens act: 5; CRFR2-BP ag: -2; Cardiac RTF inh: 1; IDE inh confirm: 18*; HEK293 tox: 12

Results for COc1cc(/C=C2\SC(N)=NC2=O)cc(Br)c1O ?
IDE cell inh: 55*; CRFR2-BP antag: -29; IDE cell activ: -41; RTF Ca sens act: 12; CRFR2-BP ag: 19; Cardiac RTF inh: -13; IDE inh confirm: 70*; HEK293 tox: 6

What do the screens show for `CN(C)CCNC(=O)c1sc2nc(-c3ccccc3)cc(C(F)(F)F)c2c1N`?
IDE cell inh: 4; CRFR2-BP antag: -32; IDE cell activ: -4; RTF Ca sens act: -1; CRFR2-BP ag: 24; Cardiac RTF inh: -7

What do the screens show for `CN(C)S(=O)(=O)c1cccc(-c2nn(-c3ccccc3)cc2/C=C2\SC(=S)NC2=O)c1`?
IDE cell inh: 26*; CRFR2-BP antag: 17; IDE cell activ: -1; RTF Ca sens act: 0; CRFR2-BP ag: 3; Cardiac RTF inh: -5; IDE inh confirm: -3; HEK293 tox: 23*

Results for CC(=O)Oc1ccc(N2C(=O)c3cccc4c([N+](=O)[O-])ccc(c34)C2=O)cc1 ?
IDE cell inh: 18*; CRFR2-BP antag: 75*; IDE cell activ: -4; RTF Ca sens act: 4; CRFR2-BP ag: 4; Cardiac RTF inh: 3; IDE inh confirm: 13; HEK293 tox: 68*

How did CC(=O)Nc1cccc(C(=O)/C=C/c2ccc(/C=C/C(=O)c3cccc(NC(C)=O)c3)cc2)c1 do in these assays?
IDE cell inh: -1

How did COc1cc2nc(SCc3ccc(Cl)cc3Cl)n(Cc3cccs3)c(=N)c2cc1OC do in these assays?
IDE cell inh: 2; CRFR2-BP antag: -6; IDE cell activ: 1; RTF Ca sens act: 2; CRFR2-BP ag: -1; Cardiac RTF inh: 1

Results for COc1ccc(N(CC(=O)N2CCOCC2)S(C)(=O)=O)cc1OC ?
IDE cell inh: -2; CRFR2-BP antag: 2; IDE cell activ: 8; RTF Ca sens act: -1; CRFR2-BP ag: 0; Cardiac RTF inh: -2

Results for N#C/C(=C\c1ccc(N2CCOCC2)o1)C(=O)NCC1CCCO1 (centres undefined) ?
IDE cell inh: 17*; CRFR2-BP antag: -14; IDE cell activ: -26; RTF Ca sens act: 53*; CRFR2-BP ag: 45; Cardiac RTF inh: -78; IDE inh confirm: 22*; HEK293 tox: 12

What do the screens show for `c1ccc(C(c2ccccc2)c2ccn[nH]2)cc1`?
IDE cell inh: 1; CRFR2-BP antag: 9; IDE cell activ: 0; RTF Ca sens act: 6; CRFR2-BP ag: -1; Cardiac RTF inh: -11

What do the screens show for `Cc1occc1C(=O)N/N=C/c1ccc(-c2ccccc2)cc1`?
IDE cell inh: 16*; CRFR2-BP antag: 1; IDE cell activ: -8; RTF Ca sens act: -3; CRFR2-BP ag: 3; Cardiac RTF inh: 8; IDE inh confirm: 0; HEK293 tox: 65*

Results for O=C(CC1Sc2ccccc2NC1=O)Nc1cccc(-c2nnc3n2CCCCC3)c1 (centres undefined) ?
IDE cell inh: 17*; CRFR2-BP antag: 6; IDE cell activ: -14; RTF Ca sens act: 0; CRFR2-BP ag: 0; Cardiac RTF inh: 8; IDE inh confirm: 9; HEK293 tox: 6
